Data as given in PubChem BioAssay (NCATS).
Inconclusive results are not listed. A call without a number means that no potency is given here. Activity calls are given as the source filed them. Unless noted, calls come from the whole dose curve.

Legend:
[1] = biological target: Calcium and integrin-binding protein 1 (Homo sapiens) (UniProt Q99828); assay: Validation qHTS for Identification of Calcium Integrin Binding protein 1 (CIB1) Competitor (AID 1508618; active = well fitted curve in the direction sought with a large enough effect; an effect the other way counts as inactive or inconclusive)
Calcium and integrin-binding protein 1 (Homo sapiens), sequence (Q99828 whole entry, looked up): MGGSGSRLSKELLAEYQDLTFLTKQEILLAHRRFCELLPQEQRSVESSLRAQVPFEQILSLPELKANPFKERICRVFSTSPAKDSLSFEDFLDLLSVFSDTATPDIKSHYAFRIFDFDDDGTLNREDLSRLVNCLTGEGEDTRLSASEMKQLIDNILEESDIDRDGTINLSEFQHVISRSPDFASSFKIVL
Outline: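 Fluorescence polarization with 1 uM CIB1-GST and 100 nM FITC-alphaIIb peptide in HEPES pH 7.4, NaCl, 5 mM CaCl2, Tween20. Compounds at up to 114 uM final, preincubated with protein 15 min; read after 15 min more at RT.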

[2] = Primary qHTS for small molecule stabilizers of the endoplasmic reticulum resident proteome: Secreted ER Calcium Modulated Protein (SERCaMP) assay (AID 1508630; active = well fitted curve in the direction sought with a large enough effect; an effect the other way counts as inactive or inconclusive)
Outline: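 GLuc-SERCaMP-expressing SH-SY5Y cells, pretreated 16 h with compound, are challenged with thapsigargin to empty ER calcium stores; after 4 h, coelenterazine is added directly to the medium and luminescence is imaged.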

[3] = biological target: Calcium and integrin-binding protein 1 (Homo sapiens) (UniProt Q99828); assay: Primary qHTS for Identification of Calcium Integrin Binding Protein 1 (CIB1) Competitor (AID 1508620; active = well fitted curve in the direction sought with a large enough effect; an effect the other way counts as inactive or inconclusive;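 note: GST tagged CIB1 binding a fluorescein labelled alphaIIb integrin peptide tracer; top concentration of the series differs between compounds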)
Outline: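 CIB1-GST (1 uM final) and compound incubated 15 min at room temperature before adding FITC-alphaIIb peptide tracer (100 nM final). Competition for binding read by fluorescence polarization (ex 480, em 540) after another 15 min at room temperature.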

[4] = Primary qHTS for inhibitors of nuclear receptor binding SET domain protein 2 (NSD2) in an isogenic RCH-ACV NSD2 p.E1099K mutant (9B) (AID 1645876; active = well fitted curve in the direction sought with a large enough effect; an effect the other way counts as inactive or inconclusive; note: nearly all actives have a fitted effect of over 70% in size)
[5] = Primary qHTS for inhibitors of MERS-S pseudo-typed particle cell entry (AID 1479149); conditions: outcome: dose series up to 57.1 µM unless noted; note: nearly all actives have a fitted effect of over 60% in size
[6] = Primary qHTS for Vero E6 cytotoxicity: counterscreen for inhibitors of SARS-S pseudo-typed particle cell entry (AID 1479150); note: potency is the fitted concentration of half-maximal effect
[7] = Cytotoxicity counterscreen for inhibitors of SARS-CoV-2 cell entry (AID 1645845); conditions: outcome: dose series up to 57.1 µM unless noted; note: nearly all actives have a fitted effect of over 50% in size
Outline: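 48 h compound treatment (after 1 h preincubation), HEK293-ACE2 cells, 37 C/5% CO2; ATP luminescence endpoint; normalized to cell wells and media blanks.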

[8] = Primary qHTS to identify inhibitors of SARS-CoV-2 cell entry (AID 1645846); conditions: activity change, negative = inhibition: at 57.1 µM (top of the series) unless noted; note: nearly all actives have a fitted effect of over 45% in size; note: potency is the fitted concentration of half-maximal effect
Outline: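 Inhibition of spike-mediated entry was scored in human ACE2-transfected Expi293F cells. Particles were MLV-pseudotyped with Wuhan-Hu-1 S carrying a 19-aa C-terminal deletion; signal was luciferase after two days, scaled between spike PP and fusion-protein-free PP.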

[9] = Primary qHTS for inhibitors of La Crosse Virus (LACV) - induced cell death in SH-SY5Y cells (AID 1508616; active = well fitted curve in the direction sought with a large enough effect; an effect the other way counts as inactive or inconclusive;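 note: top concentration of the series differs between compounds; higher means more rescue of cells from virus-induced death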)
Outline: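 SH-SY5Y cells (6000/well) plated 24 h, then given compounds by pin transfer and LACV at 0.01 MOI for 6 days at 37C. Viability measured by ATPLite luminescence, normalized to infected DMSO and uninfected DMSO.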

Papain (Carica papaya) = Papain (Carica papaya) (UniProt P00784); assay: Primary qHTS assay for inhibitors of the protease papain (AID 1645873; active = well fitted curve in the direction sought with a large enough effect; an effect the other way counts as inactive or inconclusive;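 note: papain turnover of Z-FR-AMC read as the AMC fluorescence gain over 10 min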)
Papain (Carica papaya), sequence (P00784 whole entry, looked up): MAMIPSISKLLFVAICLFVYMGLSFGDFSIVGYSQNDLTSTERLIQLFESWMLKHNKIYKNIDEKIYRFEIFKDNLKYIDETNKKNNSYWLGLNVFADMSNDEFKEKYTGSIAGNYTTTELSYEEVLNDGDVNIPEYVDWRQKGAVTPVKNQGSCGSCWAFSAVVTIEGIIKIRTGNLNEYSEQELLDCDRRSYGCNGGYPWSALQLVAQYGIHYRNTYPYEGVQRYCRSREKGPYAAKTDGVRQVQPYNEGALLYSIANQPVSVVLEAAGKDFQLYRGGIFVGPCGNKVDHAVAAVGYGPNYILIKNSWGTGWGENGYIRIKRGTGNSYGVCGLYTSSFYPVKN

[10] = Confirmatory qHTS for VERO E6 Cytotoxicity Assay: Counterscreen for SARS-CoV-2 CPE Assay (AID 1508605); note: nearly all actives have a fitted effect of over 60% in size
[11] = Confirmatory qHTS to identify inhibitors of SARS-CoV-2 cell entry (AID 1645844); conditions: SARS-CoV-2 pseudotyped particle cell entry, luciferase; note: potency is the fitted concentration of half-maximal effect; nearly all actives have a fitted effect of over 45% in size
Outline: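 Luminescence from a luciferase reporter, read 48 hr after pseudotyped-particle addition, gives entry signal, normalised to spike-bearing PP wells and bald PP lacking fusion protein wells. Cells are Expi293F stably expressing human ACE2, compound-pretreated 1 hr.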

[12] = VSVG counterscreen qHTS to identify inhibitors of SARS-CoV-2 cell entry (AID 1645847); conditions: VSV-G pseudotyped particle entry, luciferase; note: potency is the fitted concentration of half-maximal effect; nearly all actives have a fitted effect of over 65% in size
Outline: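 Luminescence from a luciferase reporter, normalised to bald particle and VSV-G pseudotyped particle wells, is the read-out. Cells are HEK293 expressing human ACE2, exposed to compound 1 h before a 48 h particle infection at 37 °C.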

[13] = Counterscreen qHTS for small molecule stabilizers of the endoplasmic reticulum resident proteome: GLuc-NoTag assay (AID 1508627; active = well fitted curve in the direction sought with a large enough effect; an effect the other way counts as inactive or inconclusive;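 note: SH-SY5Y cells given compound then 100 nM thapsigargin to empty ER calcium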)
Outline: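 Luminescence of Gaussia luciferase secreted into the medium (coelenterazine, 0.07x final, unlysed cells) was the read-out. Human SH-SY5Y neuroblastoma cells constitutively secreting untagged GLuc received compound for 19 h, then 100 nM thapsigargin for 4 h.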

[14] = Cell Viability qHTS for small molecule stabilizers of the endoplasmic reticulum resident proteome (AID 1508629; active = well fitted curve in the direction sought with a large enough effect; an effect the other way counts as inactive or inconclusive;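 note: human SH-SY5Y neuroblastoma cells carrying the GLuc-SERCaMP reporter; compound exposure about 46 h in total before the viability read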); conditions: cell viability counter-screen, 100 nM thapsigargin for final 4 h

## COc1ccc(OC)c(C(O)C(C)N)c1 (stereo unspecified)
[1]
  Potency: inactive
[2]
  outcome: inactive

## O=C1C[C@@H]2OCC=C3CN4CC[C@]56c7ccccc7N1[C@H]5[C@H]2[C@H]3C[C@H]46
[3]
  Potency: inactive
[4]
  Potency: inactive

## COc1cc2c(cc1OC)[C@@]13CCN4CC5=CCO[C@H]6CC(=O)N2[C@H]1[C@H]6[C@H]5C[C@H]43
[3]
  Potency: inactive
[4]
  Potency: inactive

## Cn1sc(Cl)cc1=O
[5]
  outcome: inactive
[6]
  Potency: inactive
[7]
  outcome: inactive
[8]
  activity change, negative = inhibition: -5.28%

## NCCCP(=O)(O)O
[9]
  Potency: inactive
[1]
  Potency: inactive
[2]
  outcome: inactive
Papain (Carica papaya)
  Potency: inactive

## Oc1ccc2c3c1O[C@H]1[C@@H](O)CC[C@@]4(O)[C@@H](C2)N(CC2CCC2)CC[C@]314
[5]
  outcome: inactive
[6]
  Potency: inactive
[7]
  outcome: inactive
[8]
  activity change, negative = inhibition: 1.55%

## O=c1c2ccccc2[se]n1-c1ccccc1
[10]
  outcome: inactive
[2]
  outcome: inactive

## Oc1ccc2c3c1O[C@H]1c4oc5ccccc5c4C[C@@]4(O)C(C2)N(CC2CC2)CCC314 (stereo partly specified)
[9]
  Potency: inactive
[1]
  Potency: inactive
[2]
  outcome: inactive
Papain (Carica papaya)
  Potency: inactive

## CC(=O)O[C@H]1CC[C@H]2[C@@H]3CCC4=CC(=O)CCC4=C3C=C[C@]12C
[5]
  outcome: inactive
[6]
  Potency: inactive
[7]
  outcome: inactive
[8]
  activity change, negative = inhibition: -33.2%

## O=c1[nH]cc(N(CCCl)CCCl)c(=O)[nH]1
[5]
  outcome: inactive [at 114 µM]
[6]
  Potency: inactive
[7]
  outcome: inactive
[8]
  activity change, negative = inhibition: -21% [at 114 µM]

## CO[C@H]1CC=C2CCN3CCC4=C(CC(=O)OC4)[C@]23C1
[9]
  Potency: inactive
[1]
  Potency: inactive
[2]
  outcome: inactive
Papain (Carica papaya)
  Potency: inactive

## O=C(NCNC(=O)NC1C(=O)NC(=O)N1CO)NC1C(=O)NC(=O)N1CO (stereo unspecified)
[5]
  outcome: inactive
[6]
  Potency: inactive
[7]
  outcome: inactive
[8]
  Potency: inactive

## CC[C@H](C)[C@H]1O[C@]2(C=C[C@@H]1C)C[C@@H]1C[C@@H](C/C=C(\C)[C@@H](O[C@H]3C[C@H](OC)[C@@H](O[C@H]4C[C@H](OC)[C@@H](O)[C@H](C)O4)[C@H](C)O3)[C@@H](C)/C=C/C=C3\CO[C@@H]4[C@H](O)C(C)=C[C@@H](C(=O)O1)[C@]34O)O2
[6]
  Potency: inactive
[11]
  Potency: 21.5 µM (active)
[8]
  Potency: 10 µM (active)
[12]
  Potency: 12.1 µM (active)

## CCCCCCCCCCCCCC(=O)O[C@@H]1[C@@H](C)[C@@]2(O)[C@@H](C=C(CO)C[C@@]3(O)C(=O)C(C)=C[C@@H]23)C2C(C)(C)[C@@]21OC(C)=O (stereo partly specified)
[9]
  Potency: inactive
[1]
  Potency: inactive
[2]
  outcome: inactive
Papain (Carica papaya)
  Potency: inactive

## C[C@]12CC[C@H](OS(=O)(=O)O)CC1=CC[C@@H]1[C@@H]2CC[C@]2(C)C(=O)CC[C@@H]12
[5]
  outcome: inactive
[6]
  Potency: inactive
[7]
  outcome: inactive
[8]
  activity change, negative = inhibition: -5.13%

## O=C1OC2(c3cc(Br)c(O)cc3Oc3c2cc(Br)c(O)[c]3[Hg])c2ccccc21 (stereo unspecified)
[5]
  outcome: inactive
[2]
  outcome: inactive
[8]
  Potency: 10 µM (active)

## COC([CH2][Hg])CNC(=O)c1ccccc1OCC(=O)O (stereo unspecified)
[6]
  Potency: 3.55 µM (active)

## CCC1(C)CC(=O)NC(=O)C1
[5]
  outcome: inactive
[6]
  Potency: inactive
[7]
  outcome: inactive [at 114 µM]
[8]
  activity change, negative = inhibition: -21.5% [at 114 µM]

## Nc1ccc(CCN2CCN(c3cccc(C(F)(F)F)c3)CC2)cc1
[9]
  Potency: inactive
[1]
  Potency: inactive
[13]
  outcome: inactive
[14]
  max response: 11.7% (inactive)
[2]
  outcome: inactive
Papain (Carica papaya)
  Potency: inactive
